Only some compounds are listed: those with a hit (about 0.93% of all), similar ones and a draw of the others.
LAP4 TOR yeast: modulators of LAP4-GFP expression in yeast, primary screen, S. cerevisiae, multiplex flow cytometry, MLPCN library. 3 h; median GFP as percent of DMSO wells. GFP response vs DMSO, % at 10 µM. 320,000 tested, 0.34% active;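 active means GFP response vs DMSO above a set limit, about the screen mean plus 3 SD, cut at about 150% in these data; inconclusive means under 70 cell events counted for the yeast strain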
RPL19A-GFP yeast: RPL19A-GFP expression modulators in yeast, primary screen, cell-based, S. cerevisiae, multiplex flow cytometry, MLPCN | S. cerevisiae RPL19A-GFP strain, 3 h; hits give low values | percent response vs DMSO, % at 10 µM | 330,000 tested, 0.3% active;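 active means percent response vs DMSO below 50%; inconclusive means fewer than 70 events counted for the yeast strain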;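 further: median channel GFP fluorescence of the barcoded RPL19A-GFP strain; ratio of sample median GFP to plate DMSO average so 100% = DMSO; lower means less RPL19A-GFP as with rapamycin TOR inhibition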
CIT2 TOR yeast: modulators of CIT2-GFP expression in yeast, primary screen, S. cerevisiae, GFP fusion, multiplex flow cytometry, MLPCN library | S. cerevisiae CIT2-GFP strain, 3 h; 100 means same as DMSO wells | GFP response vs DMSO, % at 10 µM | 320,000 tested, 0.065% active;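 active means GFP response relative to DMSO above a set limit, near the screen mean plus 3 SD, cut at about 150% in these data; inconclusive means Fewer than 70 cells measured for a yeast strain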;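 further: ratio of well median GFP fluorescence to mean of DMSO wells on the plate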
MEP2-GFP yeast: modulators of MEP2-GFP levels in yeast, primary screen, S. cerevisiae, multiplex flow cytometry, MLPCN library. S. cerevisiae MEP2-GFP strain, 3 h; 100% = DMSO control level. GFP response vs DMSO, % at 10 µM. 330,000 tested, 0.51% active. AID 2016, 2009;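 active means GFP response versus DMSO above a set limit, roughly screen mean plus 3 SD, cut at about 180% in these data; inconclusive means fewer than 70 cells counted for a yeast strain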;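 further: median GFP fluorescence of the barcode-gated MEP2-GFP cells per well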
AGP1 TOR yeast: modulators of AGP1-GFP expression in yeast TOR pathway, primary screen, cell-based, multiplex flow cytometry, S. cerevisiae, MLPCN library; 3 h; GFP as percent of DMSO wells; GFP response vs DMSO, % at 10 µM; 320,000 tested, 0.02% active;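 active means GFP response relative to DMSO above a set limit, near screen average plus 3 SD, cut at about 150% in these data; inconclusive means fewer than 70 cells counted for the yeast strain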;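 further: median GFP channel fluorescence of the gated AGP1 strain per well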
The depositor's hits bear a star; ? = inconclusive; · = no result shown; [ ] = dose if it differs, or a comment.

SMILES	LAP4 TOR yeast	RPL19A-GFP yeast	CIT2 TOR yeast	MEP2-GFP yeast	AGP1 TOR yeast
O=C(COc1ccccc1)Nc1ccc(S(=O)(=O)N2CCCCCC2)cc1	101	61	?	226*[may fluoresce violet]	18
COc1ccc(C(=O)NC(=S)NNC(=O)c2cccc(C)c2)cc1	111	107	97	98	96
COc1ccc(NC2=C(Cl)C(=O)N(c3ccccc3)C2=O)c(OC)c1	88	96	97	103	94
COc1ccc(NC(=S)N2CCC(c3ccccc3)C2)cc1 (stereo not given)	132	104	121	249*	117
N=c1c(C(=O)NCc2ccco2)cc2c(=O)n3ccccc3nc2n1CCc1ccccc1	93	48*	89	325*	74
Clc1ccc(SCc2cc(-c3ccccc3)on2)cc1	83	53	?	218*[may fluoresce violet]	?
CN1CCC(=NOc2ccc([N+](=O)[O-])cc2)CC1	99	99	98	96	104
COc1ccc(Br)cc1S(=O)(=O)Nc1ccc(Cl)cn1	95	107	105	103	109
CN(CC(=O)NC1CCCc2ccccc21)S(=O)(=O)c1cccs1 (stereo not given)	109	106	100	109	104
O=C(N/N=C/c1sc(=O)n(Cc2ccc(Br)cc2)c1Cl)c1ccco1	56	52	?	238*[may fluoresce violet]	?
Cc1cc(Nc2ccccc2)nc(NCc2ccccc2)n1	92	102	112	107	98
Cc1ccc(N=C2SC(C(=O)O)CC(=O)N2C)cc1C (stereo not given)	102	98	106	98	103
O=c1[nH]c2ccccc2nc1-c1ccc(Cl)cc1	98	45*[may fluoresce violet]	?	570*[may fluoresce violet]	?
COC(=O)c1ccccc1NC(=O)c1cc(-c2ccco2)on1	74	52	?	214*[may fluoresce violet]	?
O=C(COc1ccc(Br)cc1)Nc1ccc([N+](=O)[O-])cn1	97	60	?	250*[may fluoresce violet]	·
CCOc1cc2c(C#N)c(N3CCOCC3)nc(N)c2c(N)n1	93	93	97	100	·
CCOc1ccc(N2C(=O)CN=C2Nc2ccccc2Cl)cc1	88	93	95	89	86
Cc1ccc2[nH]c3c(c2c1)CCNC3=O	125	97	110	177*	98
O=C(/C=C/c1ccc(O)cc1)c1ccc(O)cc1O	112	105	105	100	97
Cc1[nH]n(-c2ccccc2)c(=O)c1C(C[N+](=O)[O-])c1ccc(Cl)cc1 (stereo not given)	98	107	110	77	106
O=C(NC(=S)Nc1ccccc1[N+](=O)[O-])c1cncc(Br)c1	90	107	94	98	94
CCNc1nc(Cl)nc(N(NC(C)=O)C(C)C)n1	102	94	81	87	98
CCC(c1nnnn1CCc1ccccc1)N(Cc1ccco1)Cc1cc2cccc(C)c2[nH]c1=O (stereo not given)	108	107	105	111	107
COc1ccc(NC(=O)C2CCN(C(=O)c3ccco3)CC2)c(OC)c1	112	42*[may fluoresce violet]	?	689*[may fluoresce violet]	?
Cc1ccc(N2C3=C(C(=O)CC(C)(C)C3)C(c3cn(C)nc3C)C3=C2CC(C)(C)CC3=O)cc1	149	104	153*	180*	113
SMILES	LAP4 TOR yeast	RPL19A-GFP yeast	CIT2 TOR yeast	MEP2-GFP yeast	AGP1 TOR yeast
Cc1noc(/C=C/c2cccnc2)c1[N+](=O)[O-]	161*	87	90	92	84
CCOC(=O)N1CCN(c2ccnc3cc(Cl)ccc23)CC1	94	104	105	100	104
CCOC(=O)C1=C(C)N(c2ccc(C)cc2)C(=O)/C1=C\c1ccc(O)c(OC)c1	112	100	95	105	106
Cc1oc2cc([N+](=O)[O-])c(O)c([N+](=O)[O-])c2c1C(=O)c1ccc(Cl)cc1	120	95	76	92	91
Cc1ccc(C)c(S(=O)(=O)NCCCc2ccccc2)c1	92	97	82	107	99
Cc1cc(OCC(=O)Nc2ccc(S(=O)(=O)N3CCN(C)CC3)cc2)ccc1Br	157*	106	105	110	115

Screening results: PubChem BioAssay, NMMLSC
